Data on 23 molecules can be found in PubChem BioAssay (NCI).

Where “and” joins values, the source holds several entries; their conditions need not be identical. Identical values can stand only once. This is part of a sample that, as a whole, favours compounds with a hit. Of some 79,000 tested, about 15% had one in any assay. Values without a mark were called inactive. Calls of active or inactive are those of the source. Cut-off read from the data, not from the text of the source: active = growth inhibition above about 70%; inactive = the rest.

The experiment in a line: NCI Yeast Anticancer Drug Screen. Data for the rad50 strain (AID 155).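 Note: 0% = growth of vehicle-only cultures of the same strain.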 The note with it: S. cerevisiae rad50 strain growth inhibition; at 50.0 µM; active compounds read high. The essentials: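 Genetically altered yeast (DNA repair pathway); compound treatment; growth inhibition vs vehicle ctrl.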
For `C=CC(=O)NCO`, the growth inhibition is -3.9%.

In the case of `CCNC(=O)C(C)Br` (stereo not drawn), the growth inhibition is 19.4%.

Take `O=C1CCP(c2ccccc2)(c2ccccc2)(c2ccccc2)O1`: the growth inhibition is 34.9%.

On to `O=C(N/N=C/c1cc(Br)cc(Br)c1[O-])c1ccccc1O.O=C(N/N=C/c1cc(Br)cc(Br)c1[O-])c1ccccc1O.[Cl-].[Fe+3]`, for which the growth inhibition was -3.25%.

For `CC12CCC3C(CCC4(O)C=CCCC34C=O)C1(O)CC(O)C2c1ccc(=O)oc1` (stereo not drawn), the growth inhibition was -28.1%.

Take `COc1cc2c(cc1OC)C13CCN4CC5=CCOC6CC(=O)N2C1C6C5CC43` (stereo not drawn): the growth inhibition is -13% and 7.35%.

As to `NC(=O)OCC(O)c1ccccc1` (stereo not drawn), the growth inhibition was -11.6%.

On to `Clc1ccc([As](c2ccc(Cl)cc2)c2ccc(Cl)cc2)cc1`, for which the growth inhibition is 77.5% (active).

Turning to `COc1ccc2c3c1O[C@]1(C)C34CCN(C)C(C2)C42C=C[C@@]1(OC)c1c(O)ccc(O)c12`, the growth inhibition was 6.55%.

As for `CCOP(=S)(OCC)OP(=O)(CC)CC`, the growth inhibition was 3.1%.

As for `Cc1ccc(NC(=O)C(=O)C2C(=O)NC(=O)NC2=O)cc1C`, the growth inhibition is -4.9%.

Regarding `O=C(Nc1ccc(O)cc1)c1c(O)[nH]c(=S)[nH]c1=O`, the growth inhibition was -11.7%.

With `NCCCNCCCN`, the growth inhibition was 5.2%.

Consider `COc1cccc(N2C(=O)C3C(C2=O)C2(Cl)C(Cl)=C(Cl)C3(Cl)C2(Cl)Cl)c1` (stereo not drawn), for which the growth inhibition was 58.4%.

As for `COCCCNP(=O)(OC(C)C)OC(C)C`, the growth inhibition is 0.75%.

As for `CCCCCCCCCCCCCCCCCC(=O)NC(CC(=O)OCCCCCC)c1ccc(N(CCCl)CCCl)cc1` (stereo not drawn), the growth inhibition was -2.6%.

For the molecule `CC(=O)Oc1ccc([As](=O)(O)O)cc1`, the growth inhibition is 5.55%.

Turning to `[Cl][Pd]([Cl])([Cl])[Cl].[NH-]CC[NH-].[NH-]CC[NH-].[Pd+2]`, the growth inhibition was 28.7%.

As to `CC1(O)CCC(O)CC1CC(=O)O` (stereo not drawn), the growth inhibition is 11.8%.

As for `CCCCCC[C@@H](O)[C@@H]1C2=C(C[C@H]([C@H](O)[C@@H]3CC=CC(=O)O3)CC3=C(C(=O)OC3=O)[C@@H]1O)C(=O)OC2=O`, the growth inhibition is 20.6%.

On to `CCCCCCOC(=O)C(N)Cc1ccc(OC)c(N(CCCl)CCCl)c1` (stereo not drawn), for which the growth inhibition was 6.5%.

Turning to `CC1CCC2NCCNC2C1` (stereo not drawn), the growth inhibition is 2.45%.

For the molecule `CCOC(=O)C(Cc1ccc(N(CCCl)CCCl)cc1)NC(=O)C(N)CO` (stereo not drawn), the growth inhibition was -4.05%.
